# Bioassay records as filed in PubChem BioAssay.
# D1 antagonist: antagonists of human D1 dopamine receptor. P21728. HEK293 TREx D1 cells, calcium flux, dopamine EC80; stronger effect = lower value. activity change, negative = inhibition, % at 10 µM. 3.2% of 360,000 active. AID 504652; in the data active means activity change below about -30%; further: on the % scale 0 is the no-effect control and ±100 the full control effect
#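 HEK293 T-REx cells expressing inducible, force-coupled D1 receptor; no-wash Ca dye, 30–90 min RT. Cmpd → 180 s read at 1 Hz → EC80 DA → 180 s read.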
# TRHR enhancer-1: allosteric enhancers of human TRH receptor. P34981. TRHR cells, fluo-8 calcium fluorescence, EC20 TRH enhancement. enhancement, % at 2 µM. 0.66% of 360,000 active; in the data active means enhancement above about 30%; further: 0% is about no effect
# Target sequence (P34981 whole entry, looked up): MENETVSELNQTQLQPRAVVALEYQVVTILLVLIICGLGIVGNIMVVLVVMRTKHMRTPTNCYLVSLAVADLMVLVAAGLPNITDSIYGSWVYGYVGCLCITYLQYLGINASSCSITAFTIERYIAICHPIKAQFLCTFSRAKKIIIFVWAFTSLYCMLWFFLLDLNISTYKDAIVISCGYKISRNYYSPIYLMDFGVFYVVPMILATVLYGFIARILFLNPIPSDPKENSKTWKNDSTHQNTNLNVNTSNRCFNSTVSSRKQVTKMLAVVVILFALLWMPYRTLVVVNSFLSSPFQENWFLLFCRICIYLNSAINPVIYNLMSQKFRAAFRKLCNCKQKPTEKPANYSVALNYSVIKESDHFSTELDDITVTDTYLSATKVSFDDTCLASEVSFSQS
#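 TRHR-expressing cells loaded with fluo-8 calcium dye were read kinetically (ex 480/em 530) during compound addition, then stimulated with an EC20 of TRH (10 nM final). Enhancement of the Gq-mediated intracellular calcium response was scored.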
# D1 agonist: activates the human D1 dopamine receptor; activation, % at 2 µM; 1% of 360,000 active; HEK293 T-REx D1 cells, calcium flux, agonist mode; in the data active means activation above about 30%; further: 0% is about no effect
#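 Tetracycline-induced HEK293 TREx D1 cells, force-coupled to calcium signalling, were dye-loaded with a no-wash calcium kit. Compound was pin-added after a 10 s baseline. Fluorescence was read kinetically at 1 cycle/s for 180 s, with calcium rises flagged as agonism.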
# D1 potentiator: human D1 dopamine receptor positive modulation | 0.036% of 360,000 active | P21728 | HEK293 TREx D1 cells, calcium flux, dopamine EC20 potentiation | potentiation, % at 10 µM; in the data active means potentiation above about 30%; further: 0% is about no effect
# LDHA block: blocks human lactate dehydrogenase A | purified LDHA, NADH/diaphorase-resazurin fluorescence; stronger effect = lower value | activity change, % (values are at about 110 or 230 µM) | 0.15% of 480,000 active | AID 1347041; in the data active means activity change below about -30%; inconclusive means mostly about -25% to -30%;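 further: plate controls were DMSO wells for no effect and wells without enzyme for full effect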
#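 Human LDH5 at 2 nM final in Tris HCl pH 7.4 with 0.06 mM NADH and 0.2 mM pyruvate, reacted 5 minutes at room temperature. Remaining NADH coupled via diaphorase/resazurin; resorufin fluorescence read at 0 and 20 minutes, normalized to enzyme-free and DMSO wells.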
# TRHR agonist-1: activates the human TRH receptor; 0.18% of 360,000 active; P34981; activation, % at 2 µM; TRHR cells, calcium flux fluo-8, FDSS agonist mode; in the data active means activation above about 30%; further: 0% is about no effect
#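 In this calcium-flux screen, cells bearing human TRHR are dye-loaded with fluo-8, baselined for 10 cycles, then exposed to library compounds; positive kinetic calcium responses during the agonist phase mark hits, with TRH as control.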
# TRHR enhancer-2: confirmation of human TRH receptor allosteric enhancers; 970 tested, under 10 active; activity change, negative = inhibition, % at 46.1 µM; shares compounds with TRHR enhancer-1; TRH receptor cell assay, enhancer confirmation qHTS;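 further: compound effect scored on response to added TRH at EC20 of 10 nM; 0% is about no effect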
# TRHR agonist-2: confirmation of human TRH receptor agonists; shares compounds with TRHR enhancer-1; TRHR-expressing cells, agonist activation read-out; Potency, µM (titrated, usually from 46.1 µM), for the others: at the highest dose activation, most hits filed as activators; 8% of 970 active; further: potency means the concentration at half of the fitted maximal effect; 0% is about no effect; nearly all actives have a fitted effect of over 75% in size
# Numbers without * were called inactive; u = inconclusive; x = no result given. Hits are enriched below; roughly 3.6% of the tested compounds scored in any of these assays. Unless noted, the call rests on the fitted dose curve; in most records, active means well fitted curve in the direction sought with a large enough effect; inconclusive means small, poorly fitted or top-dose-only effect, or another doubt; inactive means no such curve, though single readings can be large; an effect the other way counts as inactive or inconclusive.
SMILES,D1 antagonist,TRHR enhancer-1,D1 agonist,D1 potentiator,LDHA block,TRHR agonist-1,TRHR enhancer-2,TRHR agonist-2
C=C(CC1CC(O)[C@]2(C)OC3CC4OC5C[C@]6(C)O[C@]7(C)CCC8OC9C[C@]%10(C)OC%11C(C)=CC(=O)OC%11CC%10OC9C[C@@H](C)C8OC7CC6O[C@]5(C)C/C=C\C4OC3CC2O1)C(=O)O (stereo partly specified),8,50*,-2,-4,2,-1,u,0%
CC1(C)OC(c2ccccc2)=C/C(=C/C=C2C(=O)NC(=O)NC2=O)O1,-5,15,52*,-1,-4,30,-6,u
Cc1ccc(N2C(=O)CC(=O)NC2=O)c(C)c1,-3,109*,1,0,-17,1,0,-1%
Cc1ccc2nc(N3CCN(C)CC3)[nH]c2c1,-17,1,4,4,4,0,x,x
OCCSCCSCCO,x,x,x,x,-2,x,x,x
CC(C)N1CCN(Cc2c[nH]c3ccccc23)CC1CCO (stereo unspecified),2,58*,3,3,-1,1,-1,5%
COc1cc(CNC2CN3CCC2CC3)cc(Cl)c1OCc1ccccc1Cl (stereo unspecified),x,x,x,x,1,x,x,x
CCOc1ccc(N2C(=O)NC(=O)/C(=C\c3ccc(N4CCCCC4)o3)C2=O)cc1,0,6,85*,2,2,31*,-4,23µM*
CCC(CC)COC(=O)C1=C(C)N[C@]2(C)C[C@H]1c1ccccc1O2,x,x,x,x,10,x,x,x
COc1cc2oc(=O)c(CC(=O)N3C[C@H]4C[C@@H](C3)c3cccc(=O)n3C4)c(C)c2cc1Cl,x,x,x,x,0,x,x,x
CC(C)N1CCN(Cc2cccc3c2OCO3)CC1CCO (stereo unspecified),-1,13,1,-5,-4,1,x,x
C[C@H]1C(=O)O[C@@H]2CCN3CC=C(COC(=O)[C@](C)(O)[C@]1(C)O)[C@H]23,19,43*,0,-2,0,1,0,-1%
CC12CN3CN(C1)CC(C)(C3)C2=O,x,x,x,x,0,x,x,x
